Only a selection was taken, and hits are over-represented in it overall.
DT40 TDP1 no CPT: qHTS for Inhibitors of human tyrosyl-DNA phosphodiesterase 1 (TDP1): qHTS in cells in absence of CPT; DT40 Tdp1-/- hTDP1 cells, no CPT, ATP luminescence, 48 h; Potency, µM (series often up to 46.2 µM), for inactives: at the highest dose activity change, negative = growth inhibition, most hits filed as inhibitors; 420,000 tested, 15% active; note: potency is the fitted concentration of half-maximal effect; nearly all actives have a fitted effect of over 55% in size
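Seeded 400 DT40-hTDP1 cells/well (vehicle DMSO, no 20 nM CPT); pinned compounds; ≥48 hr at 37 °C; CellTiter-Glo luminescence as viability measure.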
HT1080-NT tox: qHTS for induction of synthetic lethality in tumor cells producing 2HG: qHTS for the HT-1080-NT fibrosarcoma cell line; Potency, µM (series often up to 46.1 µM), for the others: at the top dose activity, negative = less viability, usual class: cytotoxic; 360,000 tested, 1.6% active; AID 686970, 2013; HT-1080-NT fibrosarcoma viability, CellTiter-Glo ATP luminescence, 48 h;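 note: NT is the 2HG producing partner of a matched IDH1 knockdown line; potency is the fitted concentration of half-maximal effect; 0% = DMSO-treated cells and -100% = media-only wells without cells; nearly all actives have a fitted effect of over 55% in size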
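Fibrosarcoma NT cells, 750 per well in 5% FBS RPMI, were exposed to compound for 48 hours. Viability: CellTiter-Glo luminescence.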
DT40 TDP1 CPT: qHTS for Inhibitors of human tyrosyl-DNA phosphodiesterase 1 (TDP1): qHTS in cells in presence of CPT | chicken DT40 Tdp1-/-;hTDP1 cells + 20 nM CPT, ATP luminescence, 48 h | Potency, µM (series often up to 46.2 µM), without a hit: at the top dose activity change, negative = growth inhibition, hits mostly inhibitors | 420,000 tested, 12% active | AID 686979, 2013; note: potency is the fitted concentration of half-maximal effect; nearly all actives have a fitted effect of over 55% in size
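Chicken DT40 Tdp1-/- cells stably complemented with human TDP1 were seeded at 400 cells/well in medium containing 20 nM camptothecin, exposed to pin-transferred compounds, and grown at 37 °C for at least 48 hr. Viability was read as ATP luminescence.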
HT1080 IDH1KD tx: qHTS for induction of synthetic lethality in tumor cells producing 2HG: qHTS for the HT-1080-IDH1KD cell line; HT-1080 IDH1 knockdown viability, ATP luminescence, 48 h; AID 686971, 2013; Potency, µM (titrated, usually from 46.1 µM), for the others: at the top dose activity, negative = toxicity, hits mostly cytotoxic; 360,000 tested, 2% active;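 note: potency is the fitted concentration of half-maximal effect; 0% = DMSO wells and -100% = cell-free medium wells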
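IDH1KD HT-1080 cells, 750/well, RPMI + 5% FBS; compound pinned after 2 h settling; 48 h, 37 °C; CellTiter-Glo luminescence; % activity normalised to DMSO and no-cell wells; curves fitted, classed by r2 and efficacy.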
IL-1B inflam inh: qHTS for Inhibitors of Inflammasome Signaling: IL-1-beta AlphaLISA Primary Screen | THP-1 LPS/ATP IL-1B secretion, AlphaLISA, 16 h; hits give low values | activity change, % at 57.5 µM | 360,000 tested, 4.7% active | AID 743279, 2014; in the data active = activity change below about -50%; inconclusive = mostly about -30% to -49%
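THP-1 cells pretreated 1 hr with compounds (up to 57.5 uM final), then stimulated with LPS (250 ng/mL final) plus ATP (1.25 mM final); secreted IL-1B measured by AlphaLISA after 16 hr, decreased signal indicating inhibition.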
ALOX12 inh: Primary qHTS assay for inhibitors of human arachidonate 12S-lipoxygenase (ALOX12): Round 2 | Polyunsaturated fatty acid lipoxygenase ALOX12 (Homo sapiens), P18054 | purified 12hLO, xylenol orange hydroperoxide absorbance | Potency, µM (series often up to 108 µM), for inactives: at the top dose activity change, negative = inhibition, most hits filed as inhibitors | 580,000 tested, 1.1% active | AID 1671190, 2021; note: potency is the fitted concentration of half-maximal effect
Target sequence (P18054 whole entry, looked up): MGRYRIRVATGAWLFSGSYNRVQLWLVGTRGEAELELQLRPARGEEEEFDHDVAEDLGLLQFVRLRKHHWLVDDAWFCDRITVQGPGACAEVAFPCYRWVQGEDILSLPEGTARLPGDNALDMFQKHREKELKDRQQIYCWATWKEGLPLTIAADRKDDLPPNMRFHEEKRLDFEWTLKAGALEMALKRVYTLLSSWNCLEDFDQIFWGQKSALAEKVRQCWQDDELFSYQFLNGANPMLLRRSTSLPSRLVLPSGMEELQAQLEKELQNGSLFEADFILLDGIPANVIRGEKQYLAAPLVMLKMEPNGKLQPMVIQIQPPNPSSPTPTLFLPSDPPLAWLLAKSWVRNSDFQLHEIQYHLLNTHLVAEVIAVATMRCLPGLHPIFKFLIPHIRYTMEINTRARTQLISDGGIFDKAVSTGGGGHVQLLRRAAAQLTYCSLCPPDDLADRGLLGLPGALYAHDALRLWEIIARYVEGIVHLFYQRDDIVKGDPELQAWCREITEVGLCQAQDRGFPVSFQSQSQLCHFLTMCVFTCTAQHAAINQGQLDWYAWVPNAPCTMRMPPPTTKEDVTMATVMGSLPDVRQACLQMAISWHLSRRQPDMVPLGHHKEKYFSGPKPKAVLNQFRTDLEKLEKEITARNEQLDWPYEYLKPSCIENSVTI
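Purified human 12hLO (150 nM final) in 25 mM Hepes, 0.01% Triton X-100, pH 7.0 was preincubated 15 min at room temperature with compound. Then 40 uM arachidonic acid was added, 30 min. Hydroperoxide was read by Fe-XO absorbance ratio 573/405 nm.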
Starred values were filed as active, the others as inactive; ? = inconclusive; . = no result shown; [ ] = dose if it differs, or a comment. Unless noted, calls come from the whole dose curve; as a rule, active = well fitted curve in the direction sought with a large enough effect; inconclusive = small, poorly fitted or top-dose-only effect, or another doubt; inactive = no such curve, though single readings can be large; an effect the other way counts as inactive or inconclusive. Unless noted, % is set by controls: 0 for no effect and ±100 for the full control effect.

SMILES | DT40 TDP1 no CPT | HT1080-NT tox | DT40 TDP1 CPT | HT1080 IDH1KD tx | IL-1B inflam inh | ALOX12 inh
Cc1cc(O)c(C(=O)/C=C/c2ccccc2)c(=O)o1 | ? | -4% | ? | -15% | -5 | ?
Cc1csc(NC(C)c2nc3cc(C(F)(F)F)ccc3n2CCOCCO)n1 (stereo not drawn) | -23% | 4% | ? | 2% | 8 | 10%
c1ccc(COc2cccc(-c3cc4nc(NCc5ccc6c(c5)OCO6)ccn4n3)c2)cc1 | ? | -16% | ? | -24% | -28 | -6%
O=C1CCC(C2CCc3cc(O)ccc3C2)C1 (stereo not drawn) | -16% | 14% | 19% | 7% | 5 | -14%
Cn1cnc(S(=O)(=O)N2CCc3ccccc32)c1 | -4% | 4% | 13% | 12% | 19 | 0%
NC(=O)c1ccc(Cn2c(C(=O)c3ccc(Cl)cc3)c3ccccc3[n+]2[O-])cc1 | ? | 0% | ? | 0% | 30 | ?
O=C1c2ccccc2-c2nnc(-c3ccccc3)cc21 | 5.2µM* | -1% | 3.7µM* | -8% | 31 | 1%
CCOc1c(C)cnc2c1c(=O)n(Cc1ccccc1Cl)c(=O)n2C | 2% | -1% | -1% | 12% | 17 | 6%
Cc1cc(CN2CCC3(CC2)CN(c2ncccn2)CC3CO)n(C)n1 (stereo not drawn) | . | . | . | . | . | 71%
CC(C)N=C(NS(=O)(=O)c1ccccc1)C(Cl)(Cl)Cl | 2.9µM* | 7.3µM* | 2.9µM* | 7.3µM* | -96* | -6%
Cc1noc(NS(=O)(=O)c2ccc(NC(=O)COc3ccc(C#N)cc3)cc2)c1C | -1% | 9% | 5% | 13% | 4 | -15%
O=C(NCc1nc2c(s1)CCCC2)C1NCCc2[nH]cnc21 (stereo not drawn) | . | . | . | . | . | 109%
O=C(/C=C/c1ccc2c(c1)OCO2)NCCSCc1ccc(Cl)cc1Cl | ? | -2% | ? | ? | -74* | -15%
O=C(c1nn2c(C(F)(F)F)cc(-c3cccs3)nc2c1Cl)N1CCCc2ccccc21 | 12µM* | -12% | 16µM* | -24% | -1 | -22%
COc1ccc(-c2ccc(C(=O)O)cc2)cc1 | . | . | . | . | . | -26%
CN(CC(=O)Nc1ccc(Cl)c(C(F)(F)F)c1)C(=O)CCCNC(=O)c1ccc(Cl)cc1 | 15µM* | ? | 21µM* | ? | -22 | -6%
CC(C)(C)CC(=O)N1CCC(c2nc3c(nnn3Cc3c(F)cccc3Cl)c(=O)[nH]2)CC1 | ? | -16% | 16µM* | -14% | -14 | 53%
COc1ccc(NC(=O)C(NC(=O)/C=C\c2ccc3c(c2)OCO3)c2ccccc2)cc1 (stereo not drawn) | ? | . | ? | . | . | -15%
CCn1ccc(=N)cc1 | 4% | 7% | -18% | 7% | 12 | 0%
COc1ccc(CC2(CO)CCN(S(=O)(=O)c3sccc3C)CC2)cc1 | ? | 3% | 26µM* | -20% | 13 | -2%
Cc1cccc(Cn2nnc3c(=O)[nH]c(C4CCCN(C(=O)c5ccccc5Cl)C4)nc32)c1 (stereo not drawn) | ? | . | 26µM* | . | . | ?
CCN1C(=O)CC(N2CCN(c3ccc(Cl)cc3)CC2)C1=O (stereo not drawn) | -4% | 8% | -4% | 11% | -18 | 0%
Cc1ccc(C(=O)N/C(=C/c2ccccc2F)C(=O)NCCCn2ccnc2)cc1 | 17% | 5% | ? | 4% | -24 | -1%
CC(=O)c1cccc(NC(=O)c2ccc(Cl)c(S(=O)(=O)N3CCOCC3)c2)c1 | 0.46µM* | . | ? | . | . | -23%
CN(C)CCCN(C(=O)c1ccc(Cl)s1)c1nc2cc3c(cc2s1)OCO3 | ? | 18µM* | ? | ? | -98* | -6%
SMILES | DT40 TDP1 no CPT | HT1080-NT tox | DT40 TDP1 CPT | HT1080 IDH1KD tx | IL-1B inflam inh | ALOX12 inh
Cc1ccc(C)c(CN2C(=O)CSc3ccc(C(=O)NCc4ccccc4)cc32)c1 | 16µM* | . | 10µM* | . | . | -22%
COc1ccc(Cl)cc1-c1cc(C(=O)NCc2ccc(C(F)(F)F)cc2)[nH]n1 | 7.3µM* | 0% | 4.6µM* | -5% | -19 | 16%
Cc1ccc(F)cc1-c1nccc2c(=O)cc(N(C)C)oc12 | . | . | . | . | . | -13%[176 µM]
Cc1ccc(C(=O)N[C@H](C(=O)OCc2nnc(-c3ccccc3)o2)C(C)C)cc1 | -19% | -5% | -32% | -4% | 19 | 27%
COc1ccccc1C(=O)Nc1cc(-c2cccc(Br)c2)nn1-c1ccccc1 | 7.3µM* | . | 15µM* | . | . | -20%
Clc1ccc(NCc2cccnc2)c(Cl)c1 | ? | -1% | -23% | -1% | -59* | 12%
O=C(NCC1CCCO1)c1ccc(-c2ccc(N3CCSCC3)nc2)cc1 (stereo not drawn) | . | . | . | . | . | -29%
C=CCSC1=N/C(=C\c2sccc2C)C(=O)S1 | 0% | -1% | 1% | 5% | -21 | 0%
COc1ccc(S(=O)(=O)N2CCCC(C(=O)Nc3ccc4c(c3)OCCO4)C2)cc1 (stereo not drawn) | ? | -2% | 21µM* | -24% | ? | -5%
O=C(c1ccc(COc2c(F)c(F)cc(F)c2F)o1)N1CCN(c2ccc(Cl)cc2)CC1 | 16µM* | 8% | 13µM* | ? | -5 | -14%
C/C(Cn1cnc([N+](=O)[O-])n1)=N\NC(=O)c1cccnc1 | 7% | 7% | 7% | 7% | 20 | 0%
O=C(CC1Sc2ncnn2C1=O)Nc1ccccc1 (stereo not drawn) | 15µM* | 14% | 7.3µM* | -1% | -6 | -10%
COc1ccc(C2NC(=O)NC(C)=C2C(=O)OCc2ccc3c(c2)OCO3)cc1OC (stereo not drawn) | ? | 7% | ? | ? | -15 | -25%
